Common to all, as to details: concentration: 10 µM; 24 h
Assay [1] relates to HCC1569. The assay is described as follows: cell number relative to DMSO (% of DMSO); higher = more cells (less growth inhibition / toxicity). Put shortly:
(§1)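 In 384-well plates holding 800 HCC1569 or TDF cells per well in RPMI with 10% FBS, compounds were tested at 10 µM for 24 h at 37 °C in triplicate. Fixation used 3.7% formaldehyde. Staining used a rabbit anti-H1.0 antibody with an AlexaFluor 647 secondary, plus DAPI. Each value, H1.0 nuclear intensity or cell number, is a median of replicates shown as percent of the plate control, and HCC1569 values were smoothed for positional effects.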

The subject of assay [2] is TDF. The description is as above. Put shortly: as §1
Assay [3] relates to TDF. The assay is described as follows: H1.0 immunofluorescence intensity relative to DMSO (% of DMSO); higher = stronger H1.0 induction, active = 120 or more. The method, boiled down: as §1
For assay [4], the system named is HCC1569. The assay is described as follows: H1.0 immunofluorescence intensity relative to DMSO (% of DMSO); higher = stronger H1.0 induction, active = 140 or more. Put shortly: as §1
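For H1.0 immunofluorescence intensity relative to DMSO in this document: TDF is a line of transformed human dermal fibroblasts of mesenchymal origin.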
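For cell number relative to DMSO in this document: TDF denotes transformed human dermal fibroblasts of mesenchymal origin.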

As to `FC(F)(F)c1ccccc1-n1ccnc1` [1-[2-(Trifluoromethyl)phenyl]imidazole], the cell number was 100 in the assay on HCC1569 [1] and 96 with TDF [2]. The H1.0 immunofluorescence intensity with TDF [3] is 96.5 (inactive); in the assay on HCC1569 [4], 108 (inactive).

`CNC(CC(C)C)C(=O)NC1C(=O)NC(CC(N)=O)C(=O)NC2C(=O)NC3C(=O)NC(C(=O)NC(C(=O)O)c4cc(O)cc(O)c4-c4cc3ccc4O)C(O)c3ccc(c(Cl)c3)Oc3cc2cc(c3OC2OC(CO)C(O)C(O)C2OC2CC(C)(N)C(O)C(C)O2)Oc2ccc(cc2Cl)C1O.Cl` (centres undefined) [Vancomycin hydrochloride from Streptomyces orientalis]: the cell number was found to be 99.6 with HCC1569 [1] and 108 in the assay with TDF [2]. The H1.0 immunofluorescence intensity in the assay with TDF [3] is 90.4 (inactive); in the assay with HCC1569 [4], 101 (inactive).

Regarding `O=C(O)COc1ccc(C(=O)c2cccs2)c(Cl)c1Cl` [[2,3-dichloro-4-(2-thienylcarbonyl)phenoxy]acetic acid], the cell number in the assay with HCC1569 [1] turned out to be 106; in the assay with TDF [2], 99.8. The H1.0 immunofluorescence intensity in the assay on TDF [3] was 95.1 (inactive); in the assay on HCC1569 [4], 109 (inactive).

As to `CCN(CCO)CCCC(C)Nc1ccnc2cc(Cl)ccc12.O=S(=O)(O)O` (centres undefined), the cell number with HCC1569 [1] worked out at 99; in the assay on TDF [2] it was 91.2. The H1.0 immunofluorescence intensity with TDF [3] was 102 (inactive); in the assay with HCC1569 [4], 95.7 (inactive).

For the molecule `Nc1nc(Nc2ccccc2)nc2c1ncn2C1OC(CO)C(O)C1O` (centres undefined) [2-Phenylaminoadenosine], the values for the cell number in the assay with HCC1569 [1] and in the assay on TDF [2] were 101 and 100, respectively. Further, the figures for the H1.0 immunofluorescence intensity in the assay on TDF [3] and with HCC1569 [4] were 90 (inactive) and 102 (inactive), respectively.

As for `CC(C)n1c(C=CC(O)CC(O)CC(=O)O)c(-c2ccc(F)cc2)c2ccccc21` (centres undefined) [Fluvastatin], the cell number in the assay on HCC1569 [1] is 96.3; in the assay on TDF [2], 64.5. Also, the H1.0 immunofluorescence intensity with TDF [3] was 148 (active); in the assay on HCC1569 [4], 103 (inactive).

The record behind these values is the supplement of paper PMC7156485.
